Consider 15 molecules from PubChem BioAssay (EPA / NIEHS).

Molecules are shown by their SMILES. The source made the active and inactive calls. Rule for the calls: active = hit-call score of the fitted dose curve at least 0.9, where 1 is the maximum; inactive = score below 0.9.

Read-out in assay [1]: Interleukin-8 (IL8), CXCL8 (gene 3576)
Briefly: BSK_CASM3C_IL8: BioMAP Diversity Plus: CASM3C Assay for Interleukin-8 (IL8) Biomarker Activity (AID 2283042).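 Note: IL-8 protein level quantified by ELISA.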 The settings on record: primary human coronary artery smooth muscle cells; actives raise or lower the signal.

Read-out in assay [2]: Human Leukocyte Antigen - DR isotype (HLADR), HLA-DRA (gene 3122)
The assay is described as follows: BSK_CASM3C_HLADR: BioMAP Diversity Plus: CASM3C Assay for Human Leukocyte Antigen - DR isotype (HLADR) Biomarker Activity (AID 2283043).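 Note: cell-surface HLA-DR protein level quantified by ELISA.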 The settings on record: primary human coronary artery smooth muscle cells; actives raise or lower the signal.

Read-out in assay [3]: Macrophage colony-stimulating factor (MCSF), CSF1 (gene 1435)
Briefly: BSK_CASM3C_MCSF: BioMAP Diversity Plus: CASM3C Assay for Macrophage colony-stimulating factor (MCSF) Biomarker Activity (AID 2283044).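 Note: M-CSF protein amount quantified by ELISA after 24 h exposure.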 The settings on record: primary human coronary artery smooth muscle cells; actives raise or lower the signal.

Read-out in assay [4]: Low-density lipoprotein receptor (LDLR), LDLR (gene 3949)
The assay is described as follows: BSK_CASM3C_LDLR: BioMAP Diversity Plus: CASM3C Assay for Low-density lipoprotein receptor (LDLR) Biomarker Activity (AID 2283045).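 Note: LDLR protein level on the cell surface quantified by ELISA.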 Conditions: primary human coronary artery smooth muscle cells; actives raise or lower the signal.

Read-out in assay [5]: Monocyte Chemoattractant Protein-1 (MCP1), CCL2 (gene 6347)
The assay is described as follows: BSK_CASM3C_MCP1: BioMAP Diversity Plus: CASM3C Assay for Monocyte Chemoattractant Protein-1 (MCP1) Biomarker Activity (AID 2283046).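 Note: MCP-1 level quantified by ELISA 24 h after dosing.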 Conditions: primary human coronary artery smooth muscle cells; actives raise or lower the signal.

Assay [6] can be described thus: BSK_CASM3C_Proliferation: Cell Proliferation Assessment in the BioMAP Diversity Plus: CASM3C Assay (AID 2283047).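 Note: sulforhodamine B total protein stain as relative cell number at 560 nm; sub-confluent cells exposed 48 h before staining; fitted both ways against DMSO so gain or loss of cell number.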 Conditions: primary human coronary artery smooth muscle cells.
Read-out in assay [7]: Monokine induced gamma interferon (MIG), CXCL9 (gene 4283)
Briefly: BSK_CASM3C_MIG: BioMAP Diversity Plus: CASM3C Assay for Monokine induced gamma interferon (MIG) Biomarker Activity (AID 2283048).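 Note: MIG protein level measured by ELISA.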 Conditions: primary human coronary artery smooth muscle cells; actives raise or lower the signal.

Read-out in assay [8]: serum amyloid A (SAA), SAA1 (gene 6288)
The assay is described as follows: BSK_CASM3C_SAA: BioMAP Diversity Plus: CASM3C Assay for serum amyloid A (SAA) Biomarker Activity (AID 2283049).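 Note: SAA protein level quantified by ELISA.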 The settings on record: primary human coronary artery smooth muscle cells; actives raise or lower the signal.

Assay [9] can be described thus: BSK_CASM3C_SRB: Viability Assessment in the BioMAP Diversity Plus: CASM3C Assay (AID 2283050).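 Note: total protein by SRB staining as cytotoxicity measure in parallel cultures; cells exposed to compound for 24 h.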 The settings on record: primary human coronary artery smooth muscle cells.
Read-out in assay [10]: Thrombomodulin, THBD (gene 7056)
Briefly: BSK_CASM3C_Thrombomodulin: BioMAP Diversity Plus: CASM3C Assay for Thrombomodulin Biomarker Activity (AID 2283051).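 Note: thrombomodulin protein level measured by ELISA 24 h after dosing.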 Conditions: primary human coronary artery smooth muscle cells; actives raise or lower the signal.

On to `CCC(C)OC(=O)N1CCCCC1CCO` (stereo not given), for which the outcome in [1], in assay [2], in [3], in assay [4], in assay [5] and in assay [6] was inactive. The outcome in assay [7], in assay [8], in [9] and in assay [10] was inactive.

For `COc1nc(C)nc(NC(=O)NS(=O)(=O)c2ccccc2OCCCl)n1`, the result in assay [1], in assay [2], in [3], in [4], in assay [6] and in assay [7] was inactive. Also, the outcome in assay [8], in assay [9] and in assay [10] was inactive. The AC50 (commonly the midpoint of the concentration-response curve, whichever way the signal moves) in assay [5] is 0.441 µM (active).

`COC(=O)c1cccc(C)c1S(=O)(=O)NC(=O)Nc1nc(OCC(F)(F)F)nc(N(C)C)n1`: the result in assay [1], in assay [2], in assay [3], in assay [4], in [5] and in [6] was inactive. In addition, the result in assay [7], in assay [8], in assay [9] and in [10] was inactive.

In the case of `CC(C)(C)[C@@H](O)[C@@H](Cc1ccc(Cl)cc1)n1cncn1`, the outcome in assay [1], in assay [2], in assay [3], in assay [4], in assay [5] and in [6] was inactive. Besides, the result in [7], in assay [8], in assay [9] and in assay [10] was inactive.

Regarding `CCNc1nc(N)nc(Cl)n1`, the result in assay [1], in assay [2], in assay [3], in assay [4], in assay [5] and in assay [6] was inactive. Besides, the outcome in assay [7], in assay [9] and in [10] was inactive. Also, the AC50 in assay [8] is 20 µM (active).

For `CCOC(=O)C(C)Oc1ccc(Oc2cnc3cc(Cl)ccc3n2)cc1` (stereo not given), the result in assay [1], in [2], in assay [3], in [4], in assay [5] and in assay [6] was inactive. For the same molecule, the outcome in assay [7], in [8], in assay [9] and in assay [10] was inactive.

Take `CC(=O)[C@H]1CC[C@H]2[C@@H]3CCC4=CC(=O)CC[C@]4(C)[C@H]3CC[C@]12C`: the result in assay [1], in assay [3], in assay [4], in assay [7], in assay [8] and in [9] was inactive. The outcome in [10] was inactive. For the same molecule, the AC50 is 8.61 µM (active) in assay [2], 3.95 µM (active) in [5] and 12.7 µM (active) in assay [6].

Regarding `CCCCOC(=O)[C@@H](C)Oc1ccc(Oc2ccc(C(F)(F)F)cn2)cc1`, the result in assay [1], in assay [2], in assay [3], in assay [4], in [5] and in assay [6] was inactive. Moreover, the result in assay [7], in assay [8], in [9] and in assay [10] was inactive.

Consider `COC(=O)c1ccc(I)cc1S(=O)(=O)NC(=O)Nc1nc(C)nc(OC)n1`, for which the result in assay [1], in [2], in assay [3], in assay [4], in [5] and in assay [6] was inactive. In addition, the outcome in [7], in [8], in [9] and in [10] was inactive.

In the case of `CC1(C)C(C=C(Cl)Cl)C1C(=O)OCc1cccc(Oc2ccccc2)c1` (stereo not given), the result in [1], in assay [2], in assay [3], in assay [4], in [5] and in assay [6] was inactive. Besides, the outcome in assay [7], in assay [8] and in [9] was inactive. Moreover, the AC50 in assay [10] is 13.4 µM (active).

Take `COC(=O)c1ccccc1S(=O)(=O)NC(=O)Nc1nc(OC(F)F)cc(OC(F)F)n1`: the outcome in assay [1], in [2], in assay [3], in [4], in [5] and in assay [6] was inactive. Further, the result in assay [7], in [8], in [9] and in assay [10] was inactive.

For the molecule `CCSC(=O)N(CC(C)C)CC(C)C`, the result in assay [1], in assay [2], in assay [3], in [4], in [5] and in [6] was inactive. The result in assay [7], in assay [8], in [9] and in assay [10] was inactive.

For `CCCN(CCC)C(=O)SCC`, the outcome in [1], in [2], in assay [3], in [4], in [5] and in [6] was inactive. Moreover, the outcome in [7], in assay [8], in assay [9] and in [10] was inactive.

Consider `CCCOC(=O)NCCCN(C)C`, for which the result in assay [1], in assay [2], in assay [3], in assay [4], in [5] and in [6] was inactive. Further, the outcome in [7], in assay [8], in [9] and in [10] was inactive.

Consider `c1ccc(Nc2ccccc2)cc1`, for which the result in [1], in [2], in assay [3], in assay [4], in assay [5] and in assay [6] was inactive. Also, the result in assay [7], in [8], in assay [9] and in assay [10] was inactive.
